CYP2C9 act: CYP2C9 (human) activation; P11712; recombinant CYP2C9, luciferin-H conversion, luminescence; active compounds read high; factor 1 = untreated enzyme, 0 = blocked; activation factor at 5 µM; 96,000 tested, 1.4% active; AID 1024;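 active means activation factor of 2 or more for CYP2C9 at a 5 µM dose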
Target sequence (P11712 whole entry, looked up): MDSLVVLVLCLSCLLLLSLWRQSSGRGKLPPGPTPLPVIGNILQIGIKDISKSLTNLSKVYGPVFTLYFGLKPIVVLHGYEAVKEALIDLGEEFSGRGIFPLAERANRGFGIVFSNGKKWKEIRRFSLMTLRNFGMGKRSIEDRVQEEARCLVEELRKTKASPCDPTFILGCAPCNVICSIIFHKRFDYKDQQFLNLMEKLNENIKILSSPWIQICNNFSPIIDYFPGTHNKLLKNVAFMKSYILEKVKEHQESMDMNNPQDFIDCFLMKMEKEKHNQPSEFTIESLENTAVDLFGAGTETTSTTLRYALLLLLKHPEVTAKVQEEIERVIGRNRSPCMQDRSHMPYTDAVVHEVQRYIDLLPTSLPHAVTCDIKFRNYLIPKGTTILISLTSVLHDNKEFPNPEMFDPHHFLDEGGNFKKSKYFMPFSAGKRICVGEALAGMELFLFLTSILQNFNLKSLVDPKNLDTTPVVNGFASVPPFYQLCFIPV
CYP2C19 inhib: inhibitors of human CYP2C19 | CYP2C19 Supersomes, luciferin-H EGE luminescence, 30 min | inhibition, % at 5 µM | 96,000 tested, 21% active | AID 778;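 active means CYP2C19 inhibition above a set limit at 5 µM in the primary screen, cut at about 50% in these data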
CYP2C9 inh: blocks human cytochrome P450 2C9; CYP2C9 Supersomes, luciferin-H conversion, luminescence; P11712; inhibition, % at 5 µM; 96,000 tested, 20% active;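 active means blocking of liver enzyme CYP2C9 beyond about 50% at 5 µM, limit read from the data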
CYP2C19 activ: activators of human cytochrome P450 2C19; P33261; recombinant CYP2C19, luciferin-H EGE luminescence; active compounds read high; 0 = fully inhibited enzyme, 1 = untreated enzyme; activation factor at 5 µM; 96,000 tested, under 10 active;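 active means activation factor of at least 2 at 5 µM in the primary screen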
Measles CPE: protection of cells from measles virus | Measles virus-infected cells, CPE protection, absorbance | protection (pct of control), % at 4 µM | 140,000 tested, 1.5% active | AID 841; in the data active means protection mostly above about 24%, no sharp cut-off; inactive means mostly below about 26%
A number is an active result. Shown are actives, neighbours in structure and some others; about 22% of the full set was active somewhere.

O=C(COc1ccc(Cl)cc1)NCc1nnc(SCC(=O)NCc2ccc3c(c2)OCO3)o1 was read as CYP2C9 act inactive, CYP2C19 inhib inactive, CYP2C9 inh 70, CYP2C19 activ inactive and Measles CPE inactive.
For C=CCOC(=O)COc1ccc2c(C)c(CC)c(=O)oc2c1 the results were CYP2C9 act inactive, CYP2C19 inhib 64.3, CYP2C9 inh inactive, CYP2C19 activ inactive and Measles CPE inactive.
COc1ccc(N2CC(O)=C(c3n(C)c4ccccc4[n+]3C)C2=N)cc1 was read as CYP2C9 act inactive, CYP2C19 inhib inactive, CYP2C9 inh inactive, CYP2C19 activ inactive and Measles CPE inactive.
For COc1cccc(C(=O)Nc2ccc3nc(N4CCN(c5ncccn5)CC4)cc(C)c3c2)c1OC the results were Measles CPE inactive.
Screening CN1C(=O)C(O)(CC(=O)c2ccccc2O)c2cc(Br)ccc21 (configuration not stated) returned CYP2C9 act inactive, CYP2C19 inhib 97, CYP2C9 inh 92, CYP2C19 activ inactive and Measles CPE inactive.
`CC(=O)N(c1ccc(Br)cc1)C1C=CS(=O)(=O)C1` (configuration not stated) gave CYP2C9 act inactive, CYP2C19 inhib inactive, CYP2C9 inh inactive, CYP2C19 activ inactive and Measles CPE inactive.
Screening O=C(Nc1ccc(Cl)cn1)C1CCCN1S(=O)(=O)c1cccc2ccccc12 (configuration not stated) returned CYP2C9 act inactive, CYP2C19 inhib inactive, CYP2C9 inh inactive, CYP2C19 activ inactive and Measles CPE inactive.
Screening Cc1cc(C)c(C#N)c(SCC(=O)c2cccs2)n1 returned CYP2C9 act inactive, CYP2C19 inhib 96, CYP2C9 inh 62, CYP2C19 activ inactive and Measles CPE inactive.
`CC(C)(CNc1ccc([N+](=O)[O-])cc1Cl)CNS(C)(=O)=O` gave CYP2C9 act inactive, CYP2C19 inhib 54.6, CYP2C9 inh inactive, CYP2C19 activ inactive and Measles CPE inactive.
CCOC(=O)N1CCN(C(=O)C(C)N(c2ccc(Oc3ccccc3)cc2)S(C)(=O)=O)CC1 (configuration not stated) was read as CYP2C9 act inactive, CYP2C19 inhib inactive, CYP2C9 inh inactive, CYP2C19 activ inactive and Measles CPE inactive.
`Clc1ccc(Nc2nc(NCCN3CCOCC3)nc(N3CCOCC3)n2)cc1` gave CYP2C9 act inactive, CYP2C19 inhib inactive, CYP2C9 inh inactive, CYP2C19 activ inactive and Measles CPE inactive.
Cc1cc(Cl)ccc1N=c1ssnc1Cl was read as CYP2C9 act inactive, CYP2C19 inhib inactive, CYP2C9 inh inactive, CYP2C19 activ inactive and Measles CPE inactive.
For COc1ccc(-c2cc(C)nc(SCC(=O)c3cccc([N+](=O)[O-])c3)n2)cc1 the results were CYP2C9 act inactive, CYP2C19 inhib inactive, CYP2C9 inh inactive, CYP2C19 activ inactive and Measles CPE inactive.
COCCSc1nnc(NC(=O)CSc2ccccc2)s1 was read as CYP2C9 act inactive, CYP2C19 inhib inactive, CYP2C9 inh inactive, CYP2C19 activ inactive and Measles CPE inactive.
For CC1(C)Cc2cccc(OCC(=O)N3CCN(c4ccccc4)CC3)c2O1 the results were Measles CPE inactive.
CC1CC(C)CN(C(=O)c2ccc(N3CC4CC(C3)c3cccc(=O)n3C4)c([N+](=O)[O-])c2)C1 (configuration not stated) was read as Measles CPE inactive.
For Cc1ccccc1-n1nnnc1SCc1csc(-c2ccccc2)n1 the results were CYP2C9 act inactive, CYP2C19 inhib 97, CYP2C9 inh 93, CYP2C19 activ inactive and Measles CPE inactive.
O=C1/C(=C\Nc2ccc(OC(F)(F)F)cc2)CCN1c1ncccn1 was read as CYP2C9 act inactive, CYP2C19 inhib inactive, CYP2C9 inh inactive, CYP2C19 activ inactive and Measles CPE inactive.
`CCN(CC(=O)NCc1ccc(F)cc1)Cc1nc2cc(Cl)ccc2c(=O)[nH]1` gave CYP2C9 act inactive, CYP2C19 inhib inactive, CYP2C9 inh 60, CYP2C19 activ inactive and Measles CPE inactive.
Screening CCN1C(=O)/C(=C/N(C(C)=O)c2ccccc2)N(c2ccccc2)C1=S returned CYP2C9 act inactive, CYP2C19 inhib 62.8, CYP2C9 inh 95.4, CYP2C19 activ inactive and Measles CPE inactive.
CC(C)NC(=O)COC(=O)c1ccccc1Oc1ccccc1 was read as CYP2C9 act inactive, CYP2C19 inhib 86.8, CYP2C9 inh 72.5, CYP2C19 activ inactive and Measles CPE inactive.
`CC(C)Cc1[nH]c(=O)c(C#N)c2c1COC(C)(C)C2` gave CYP2C9 act inactive, CYP2C19 inhib inactive, CYP2C9 inh inactive, CYP2C19 activ inactive and Measles CPE inactive.
`CC(C)Cc1nnc(NC(=O)c2ccncc2)s1` gave CYP2C9 act inactive, CYP2C19 inhib 91.8, CYP2C9 inh 95.7, CYP2C19 activ inactive and Measles CPE inactive.
`COc1ccc(OCCn2cncn2)cc1` gave CYP2C9 act inactive, CYP2C19 inhib inactive, CYP2C9 inh inactive, CYP2C19 activ inactive and Measles CPE inactive.
Screening CCCCn1c(=O)n(C)c(=O)c2c(C(F)(F)F)cc(-c3ccncc3)nc21 returned CYP2C9 act inactive, CYP2C19 inhib 72.9, CYP2C9 inh inactive, CYP2C19 activ inactive and Measles CPE inactive.
Cc1ccccc1NS(=O)(=O)c1cc(C(=O)N2CCc3ccccc3C2)ccc1C was read as CYP2C9 act inactive, CYP2C19 inhib 53.6, CYP2C9 inh 66.7, CYP2C19 activ inactive and Measles CPE inactive.
For Cc1ccc(-c2cn(-c3ccccc3)c(SCC(=O)NC3CCS(=O)(=O)C3)n2)cc1C (configuration not stated) the results were Measles CPE inactive.
Cc1sc2nc(C(C)C)oc(=O)c2c1C was read as CYP2C9 act inactive, CYP2C19 inhib inactive, CYP2C9 inh inactive, CYP2C19 activ inactive and Measles CPE inactive.
Screening Cc1cccc(NC(=O)Nc2nnc(N3CCCCC3C)s2)c1C (configuration not stated) returned CYP2C9 act inactive, CYP2C19 inhib inactive, CYP2C9 inh inactive, CYP2C19 activ inactive and Measles CPE inactive.
Screening COc1cccc(OCCOc2c(OC)cccc2OC)c1 returned CYP2C9 act inactive, CYP2C19 inhib 95, CYP2C9 inh inactive, CYP2C19 activ inactive and Measles CPE inactive.
For O=C(Cn1nnc(-c2ccccc2)n1)Nc1ccccc1N1CCOCC1 the results were CYP2C9 act inactive, CYP2C19 inhib 63, CYP2C9 inh 74, CYP2C19 activ inactive and Measles CPE inactive.
CN(C(=O)/C(N=Nc1cccc(C(F)(F)F)c1)=C(\O)C(F)(F)F)c1ccccc1 was read as CYP2C9 act inactive, CYP2C19 inhib 82, CYP2C9 inh 80, CYP2C19 activ inactive and Measles CPE inactive.
`CCCc1cc(C(=O)N2CCN(C(c3ccccc3)c3ccccc3)CC2)no1` gave CYP2C9 act inactive, CYP2C19 inhib inactive, CYP2C9 inh 82.7, CYP2C19 activ inactive and Measles CPE inactive.
C=CCn1c(SCC(=O)Nc2cc(C)on2)nc2sc3c(c2c1=O)CCCC3 was read as CYP2C9 act inactive, CYP2C19 inhib inactive, CYP2C9 inh inactive, CYP2C19 activ inactive and Measles CPE inactive.
For CCN(Cc1ccccc1)C(c1ccc(C(F)(F)F)cc1)c1nnnn1C(C)(C)C (configuration not stated) the results were Measles CPE inactive.
For Cn1ccnc1C(O)c1ccc(OCc2ccccc2)cc1 (configuration not stated) the results were CYP2C9 act inactive, CYP2C19 inhib 50.7, CYP2C9 inh inactive, CYP2C19 activ inactive and Measles CPE inactive.
For O=C(c1cc(-c2ccc(O)cc2)on1)N1CCc2ccccc2C1 the results were CYP2C9 act inactive, CYP2C19 inhib 82, CYP2C9 inh inactive, CYP2C19 activ inactive and Measles CPE inactive.

High-throughput results as filed in PubChem BioAssay.
